The source of these data is PubChem BioAssay (NCATS).

Each structure is given as a SMILES string. Records with an inconclusive call do not appear. A number with no mark means an inactive call. Calls of active or inactive are those of the source. Calls come from the whole dose curve; as a rule, active = well fitted inhibition curve with a large enough effect; inconclusive = small, poorly fitted or top-dose-only effect; inactive = flat fitted curve, though single readings scatter.
% is set by controls: 0 for no effect and ±100 for the full control effect.

The test system of this test is KB-3-1. Kind of test: Cytotoxic Profiling of Annotated Libraries Using Quantitative High-Throughput Screening (AID 1296008). Note: nearly all actives have a fitted effect of over 60% in size. The settings on record: Five cell lines viability, CellTiter-Glo ATP luminescence, 48-72 h; max response: active compounds read low. The method in brief: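 Compounds were pin-transferred onto cells and incubated 48 or 72 hr at 37 degree Celsius, 95% humidity. CellTiter-Glo was added, plates sat 10 min at room temperature, then ATP-coupled luminescence was imaged as the viability read-out.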
A general note: ATP-based viability assays read luminescence as a measure of living cells.
Regarding `CC12CCC3C(C)(C)C(O)CCC3(C)C1Cc1c(oc(C(=O)O)cc1=O)O2` (centres undefined), the result was inactive.

`Cc1cc(O)cc(Oc2cc(C)c(C(=O)O)c(O)c2)c1`: the result was inactive. In the case of `C[C@@H]1O[C@@H](O[C@@H]2[C@@H](O)[C@H](O[C@@H]3[C@@H](O)[C@@H](O)[C@H](O[C@H]4[C@H](OC(=O)[C@]56CCC(C)(C)C[C@H]5C5=CCC7[C@@]8(C)C[C@H](O)[C@H](O[C@@H]9O[C@@H](C)[C@H](O)[C@@H](O)[C@H]9O)[C@@](C)(CO)C8CC[C@@]7(C)[C@]5(C)C[C@H]6O)O[C@H](C)[C@H](O)[C@@H]4O)O[C@H]3C)OC[C@H]2O)[C@H](O)[C@H](O)[C@H]1O` (some centres undefined), the call was inactive. The same measure, in the same setting: the same measure for `CC1CCC2(O1)C(C)(C)CC(O[C@@H]1O[C@H](CO[C@@H]3OC[C@](O)(CO)[C@H]3O)[C@@H](O)[C@H](O)[C@H]1O)CC2(C)O` (some centres undefined): “inactive”.

Consider `C[C@@]12C[C@]3(O)O[C@H](O1)[C@]1(COC(=O)c4ccccc4)[C@H]3C[C@@]12O[C@@H]1O[C@H](COC(=O)c2ccccc2)[C@@H](O)[C@H](O)[C@H]1O`, for which the max response is 1.05%. Take `C=C1CC[C@H]2[C@@H](/C=C(\C)C(=O)[C@@]3(OC(C)=O)C[C@H](C)[C@H](OC(C)=O)[C@@H]3[C@H]1OC(C)=O)C2(C)C`: the compound was classed as inactive. Consider `NCc1c[nH]c(=S)n1C1CCc2c(F)cc(F)cc2C1` (centres undefined), for which the max response is -6.7%. For `C/C=C/C1=CC2=CC(=O)C(C)(O)C(OC(=O)c3c(C)cc(O)cc3O)C2CO1` (centres undefined), the max response was 2.68%. For the compound `O=C1NC(=Nc2ccccc2F)S/C1=C\c1ccc(C(=O)O)cc1`, the compound was called inactive. Still for that read-out and setting: the same measure for `C=C[C@H]1[C@H](O[C@@H]2O[C@H](CO[C@@H]3OC[C@](O)(CO)[C@H]3O)[C@@H](O)[C@H](O)[C@H]2O)OC=C2C(=O)OCC[C@H]21`: “inactive”; for `CNC(=O)O[C@H]1COc2ccc(N3CCN(C4COC4)CC3)cc2[C@@H]1NC(=O)c1ccc(F)cc1`: “inactive”; for `CC(=O)[C@@H]1CC[C@]2(C(=O)O)CC[C@]3(C)C(CCC4[C@@]5(C)CC[C@H](O)C(C)(C)C5CC[C@]43C)C12` (some centres undefined): “inactive”. The same measure, in the same setting: then `O=C(NCC(=O)N1CC[C@H](NC2CCC(O)(c3ccc(-c4ncccn4)cn3)CC2)C1)c1cccc(C(F)(F)F)c1` (some centres undefined), with “inactive”. Consider `COC(=O)C[C@@H]1C(C(=O)O)=CO[C@@H](O[C@@H]2O[C@H](CO)[C@@H](O)[C@H](O)[C@H]2O)/C1=C\COC(=O)/C=C\c1ccccc1`, for which the max response was -0.0915%. Regarding `CC(=O)NCCCCn1c2c(c3ccccc31)C(=O)NCC2`, the outcome was inactive. On the same count and under the same terms, the same measure for `COC(=O)C1C(c2ccc(O)cc2)C(C(=O)OC)C1c1ccc(O)cc1` (centres undefined): “inactive”. For `CC(=O)N1c2ccccc2C2(O)CC3C(=O)NC(CC(C)C)C(=O)N3C12` (centres undefined), the max response was 2.12%. As to `CC(C)C1=CC2=CCC3[C@](C)(CCC[C@@]3(C)C(=O)O)C2CC1O` (some centres undefined), the outcome was inactive. The same measure, in the same setting: then `C[C@@H]1O[C@@H](OC[C@H]2O[C@@H](OCCc3ccccc3)[C@H](O)[C@@H](O)[C@@H]2O)[C@H](O)[C@H](O)[C@H]1O`, with “inactive”; and `OCCc1ccc(O[C@@H]2O[C@H](CO)[C@@H](O)[C@H](O)[C@H]2O)c(O)c1`, with “inactive”.

Take `C/C=C(\C)C(=O)OC[C@H]1O[C@H](O[C@H]2O[C@H](CO)[C@@H](OC(=O)/C(C)=C/C)[C@H](O)[C@H]2O[C@@H]2O[C@H](CO)[C@@H](O)[C@H](O)[C@H]2O)[C@H](O[C@@H]2O[C@H](CO)[C@@H](O)[C@H](O)[C@H]2O)[C@@H](O)[C@@H]1O`: the max response was 8.89%.

As to `COc1cc([C@H]2OC[C@]3(OC(C)=O)[C@@H](c4ccc(O[C@@H]5O[C@H](CO)[C@@H](O)[C@H](O)[C@H]5O)c(OC)c4)OC[C@H]23)ccc1O`, the compound was called inactive. Turning to `CCn1nnnc1NCc1ccc(C(C)C)cc1`, the max response was 2.69%. Same read-out and setting: the same measure for `C=C1C[C@]23C[C@H]1CC[C@H]2[C@]1(C)CCC[C@@]2(CO)C(=O)O[C@H]([C@H]21)[C@@H]3O`: 6.36%. As for `CC(=O)O[C@@H]1C[C@]2(C)[C@@]3(CCC4[C@@]5(C)CC[C@H](O[C@@H]6O[C@H](C(=O)O)[C@@H](O)[C@H](O[C@@H]7O[C@H](CO)[C@H](O)[C@H](O)[C@H]7O[C@@H]7O[C@@H](C)[C@H](O)[C@@H](O)[C@H]7O[C@@H]7OC[C@](O)(CO)[C@H]7O)[C@H]6O[C@@H]6O[C@H](CO)[C@H](O)[C@H](O)[C@H]6O)C(C)(C)C5CC[C@]42C)O[C@@H](O)[C@]12C3CC(C)(C)[C@@H](OC(=O)/C=C/c1ccc(O)c(O)c1)[C@@H]2OC(=O)/C=C/c1ccccc1` (some centres undefined), the outcome was inactive. Take `CC(C)CC(=O)OC[C@H]1O[C@@](COC(=O)CC(C)C)(O[C@H]2O[C@H](CO)[C@@H](O)[C@H](O)[C@H]2O)[C@@H](OC(=O)CC(C)C)[C@@H]1OC(=O)CC(C)C`: the max response was 9.19%. Turning to `NC(=O)c1cccc(-c2cc(O)cc(OC(=O)NC3CCCCC3)c2)c1`, the compound was called inactive.

Turning to `CC1(C)CC(=O)N(CCCCN2CCN(c3ncccn3)CC2)C(=O)C1`, the max response was 4.21%.

Turning to `C[C@H](NCc1ccc(OCc2ccccc2F)cc1)C(N)=O`, the max response was -7.57%. For the compound `C[C@@H]1C(=O)O[C@H]2CC34[C@H]5C[C@@H](C(C)(C)C)C36[C@@H](OC(=O)[C@@H]6O)OC4(C(=O)O5)[C@]21O` (some centres undefined), the max response was 9.69%. On the same count and under the same terms, then `CC1CCC2(NC1)OC1C(=O)C3C4CCC5CC(O[C@@H]6O[C@H](CO)[C@@H](O)[C@H](O)[C@H]6O[C@@H]6O[C@@H](C)[C@H](O)[C@@H](O)[C@H]6O)CCC5(C)C4CCC3(C)C1C2C` (some centres undefined), with -4.49%; and `Cc1nn(C)c(COc2ccc(N3CCN(S(=O)(=O)N(C)C)CC3)cc2)c1-c1cccc2c(CCCOc3cccc4ccccc34)c(C(=O)O)n(CCN3CCOCC3)c12`, with 3.5%. On to `C/C=C(\C)C(=O)O[C@H]1[C@H](O)[C@]2(COC(C)=O)[C@H](O)C[C@]3(C)C(=CCC4[C@@]5(C)CC[C@H](O[C@@H]6O[C@H](C(=O)O)[C@@H](O[C@@H]7O[C@H](CO)[C@@H](O)[C@H](O)[C@H]7O)[C@H](O)[C@H]6O[C@@H]6O[C@H](CO)[C@@H](O)[C@H](O)[C@H]6O)[C@](C)(CO)C5CC[C@]43C)[C@@H]2CC1(C)C` (some centres undefined), for which the compound was called inactive. For `CC(C)=CC/C=C(/C)[C@H]1CC[C@]2(C)[C@@H]1[C@H](O)CC1[C@@]3(C)CC[C@H](O)C(C)(C)[C@@H]3[C@@H](O[C@@H]3O[C@H](CO)[C@@H](O)[C@H](O)[C@H]3O[C@@H]3O[C@@H](C)[C@H](O)[C@@H](O)[C@H]3O)C[C@]12C` (some centres undefined), the max response was 7.96%.

On to `OC[C@H]1O[C@@H](Oc2cc(O)cc(/C=C/c3ccc(O)cc3)c2)[C@H](O)[C@@H](O)[C@@H]1O`, for which the compound was classed as inactive. On the same count and under the same terms, then `CC(C)=CCc1ccc(Oc2c(O)cc(C)cc2CO)c(C(=O)O)c1O`, with “inactive”.

For the compound `CC(=O)N(O)CCCCCN1C(=O)CCC1=O`, the max response was 2.57%. Regarding `CC(C)NC[C@H](O)COc1ccc(CCOCC2CC2)cc1`, the compound was called inactive. On the same count and under the same terms, then `C=CCc1ccc(O[C@@H]2O[C@H](CO)[C@@H](O)[C@H](O)[C@H]2O)c(OC)c1`, with “inactive”.
